Assays:
Format in all cases: functional
[1] = biological target: Solute carrier family 2, facilitated glucose transporter member 1 (Homo sapiens) (UniProt P11166); assay: ST_JUDE_LEISH: Cytotoxicity at 2uM final concentration against transgenic Leishmania Mexicana promastigotes LmGLUT1 that are glucose transport deficient and complemented with the human glucose transporter GLUT1. Activity is measured by DNA content using SYBR green in vitro
[2] = biological target: Hexose transporter 1 (Plasmodium falciparum) (UniProt O97467); assay: ST_JUDE_LEISH: Cytotoxicity at 2uM final concentration against transgenic Leishmania Mexicana promastigotes LmPfHT that are glucose transport deficient and complemented with the Plasmodium falciparum hexose transporter. Activity is measured by DNA content using SYBR green in vitro
[3] = biological target: Glucose transporter (Leishmania mexicana) (UniProt O61059); assay: ST_JUDE_LEISH: Cytotoxicity at 2uM final concentration against transgenic Leishmania Mexicana promastigotes LmGT2 that are glucose transport deficient and complemented with the L. Mexicana glucose transporter 2. Activity is measured by DNA content using SYBR green in vitro

Sequence of Solute carrier family 2, facilitated glucose transporter member 1 (Homo sapiens) (P11166 whole entry): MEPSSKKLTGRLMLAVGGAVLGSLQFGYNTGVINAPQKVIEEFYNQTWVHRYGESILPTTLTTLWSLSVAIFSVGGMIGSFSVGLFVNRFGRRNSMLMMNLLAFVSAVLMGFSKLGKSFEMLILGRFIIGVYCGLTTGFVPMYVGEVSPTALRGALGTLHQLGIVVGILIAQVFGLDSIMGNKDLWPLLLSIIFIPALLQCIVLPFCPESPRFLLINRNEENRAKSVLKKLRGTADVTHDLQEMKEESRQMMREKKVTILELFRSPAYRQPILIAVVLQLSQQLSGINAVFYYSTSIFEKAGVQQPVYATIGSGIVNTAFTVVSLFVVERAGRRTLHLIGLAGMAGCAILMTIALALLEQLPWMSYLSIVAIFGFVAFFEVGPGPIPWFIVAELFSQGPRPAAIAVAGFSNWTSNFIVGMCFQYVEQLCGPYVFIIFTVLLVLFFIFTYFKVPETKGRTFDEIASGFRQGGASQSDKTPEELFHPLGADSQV

| Compound | inhibition [1] [%] | inhibition [2] [%] | inhibition [3] [%] |
| --- | --- | --- | --- |
| CC(C)(C)Nc1nc(Nc2cccc([N+](=O)[O-])c2)nc(-n2ccnc2)n1 | 1.91 | 1.9 | -1.47 |
| COc1ccccc1C1CCN(C2CCC(NC(=O)/C=C/c3ccc(OC(F)(F)F)cc3)CC2)CC1 (stereo not given) | 0.94 | 1.54 | 2.36 |
| OCc1ccc(-c2cncc(Nc3ccc(F)c(Cl)c3)c2)cc1 | 3.7 | 4.21 | 1.04 |
| CNC(=O)C1Cc2c([nH]c3c(C)cccc23)C2(N1)C(=O)Nc1ccc(OC(F)(F)F)cc12 (stereo not given) | 1.24 | 1.59 | 3.8 |
| COc1ccc(-c2cccc(NC(=O)c3ccc(C#N)cc3)c2)cc1CN1CCCC1 | 11.3 | 11.1 | 2.91 |
| CCOc1cc(C)ccc1C1CCN(CCCCNC(=O)c2coc(-c3ccc(Cl)cc3)c2)CC1 | 0.96 | 3.18 | 2.06 |
| COc1cc(Cc2cnc(N)nc2N)cc(OCCCCC2SC(=O)NC2=O)c1OC (stereo not given) | 2.3 | 0.84 | 1.34 |
| Cc1ccc2c(=NN=Cc3cccc(F)c3)cc(C)[nH]c2c1 | 7.16 | 7.52 | 6.18 |
| O=C(Nc1cccc(C(F)(F)F)c1)NC1CCN(c2ccnc3cc(Cl)ccc23)CC1 | 1.6 | 1.64 | -1.47 |
| Cc1nnc2c(NC(=O)NC3CCCC3)cc3ccc(-c4cccc(CN5CCN(C)CC5)c4)cc3n12 | 6.21 | 6.49 | 5.53 |
| Cc1[nH]c2c(C)cccc2c1C1CCN(CCC2CCN(C(=O)/C=C/c3ccc(Cl)c(Cl)c3)CC2)CC1 | 3.84 | 3.13 | 2.49 |
| Cc1cnccc1/C=C/c1cccc(OCCN2CCc3ccc(S(C)(=O)=O)cc3CC2)c1 | 1.95 | 2.77 | 1.68 |
| N#Cc1ccc(N(CCOC(=O)c2ccc(Br)s2)Cc2ccccc2C(F)(F)F)cc1C(F)(F)F | 1.7 | 4.9 | 3.28 |
| Cc1nc(O)c2c(ccc3ccc(CNc4ccc(C(=O)N[C@@H](CCC(=O)O)C(=O)O)c(F)c4)cc32)n1 | -0.83 | 0.87 | -0.16 |
| Cc1nnsc1C(=O)Nc1ccc(-c2cccc(-c3nc4cc(C(F)(F)F)ccc4[nH]3)c2)cc1 | 0.51 | 0.86 | 4.55 |
| N=c1n(CCN2CCCCC2)c2ccccc2n1CC(O)c1ccc(Cl)c(Cl)c1 (stereo not given) | 1.22 | -0.46 | 1.58 |
| O=C(O)C[C@H](NC(=O)c1cc(-c2ccc3c(c2)OCO3)no1)C(=O)O.O=C(O)C[C@H](NC(=O)c1conc1-c1ccc2c(c1)OCO2)C(=O)O | -1.58 | -1.07 | -2.23 |
| CCCCN1CCN(CC(O)CNC(=O)Nc2ccc(Cl)cc2)CC1 (stereo not given) | 2.88 | 3.59 | 1.81 |
| CCC1N=C(N)N=C(N)N1OCc1ccc(Cl)c(Cl)c1 (stereo not given) | -0.58 | 0.09 | -0.8 |
| COc1c(C2CCN(CCCCNC(=O)c3noc(-c4ccc(C#N)cc4)n3)CC2)ccc2c1CCCC2 | 2.99 | 1.9 | 2.85 |
| COc1ccc(N2CCN(CCCCNC(=O)c3ccc(NC(=O)c4cccc(Cl)c4)cc3)CC2)c(OC)c1 | 3.81 | 0.48 | 4.97 |
| CC(=O)Nc1ccc(CN2CCC(NC(=O)c3ccc(-c4cccc(C(F)(F)F)c4)s3)CC2)cc1 | 0.69 | 0.42 | -4.9 |
| Cc1cccc(C)c1C1CCN(CCCCNC(=O)c2cc3ccccc3[nH]2)CC1 | 1.79 | 0.17 | 0.3 |
| COc1cc(Cc2cnc(N)nc2N)cc(OCCCCC2NC(=O)NC2=O)c1OC (stereo not given) | 14.8 | 14.5 | 11.6 |

| Compound | inhibition [1] [%] | inhibition [2] [%] | inhibition [3] [%] |
| --- | --- | --- | --- |
| O=C(Nc1ccc(Cl)cc1)Nc1cccc(-c2cccc(-c3nc4ccccc4[nH]3)c2)c1 | 1.17 | 0.33 | -0.65 |
| CCCCCCNC(=O)C1Cc2c([nH]c3ccc(F)cc23)C2(CCN(Cc3ccccc3)CC2)N1 (stereo not given) | 12.7 | 9.28 | 7.57 |
| COCCN1CCC(N(CC2(O)CCN(c3ccc(C(F)(F)F)cc3)CC2)C(=O)Cn2c(SCc3cccc(F)c3F)cc(=O)c3ccccc32)CC1 | -0.38 | 0.65 | 0.85 |
| c1cc(CN2CCC(CCN3CCCCC3)CC2)cc(-c2csc(-c3nc4ccccc4[nH]3)c2)c1 | 7.93 | 8.75 | 4.01 |
| OCC1CCN(Cc2ccc(-c3ccc(-c4nc5cc(C(F)(F)F)ccc5[nH]4)cc3)cc2)CC1 | 5.9 | 8.94 | 3.07 |
| Nc1nc2c(c(=O)[nH]1)CN(S(=O)(=O)c1ccc(C(=O)N[C@@H](CCC(=O)O)C(=O)O)cc1)CC2 | -3.01 | -2.13 | -1.12 |
| CC(C)CNCc1ccc(-c2cccc(CN(C(=O)NCCc3ccccc3)C3CCN(Cc4ccccc4)CC3)c2)cc1 | 9.24 | 11 | 8.02 |
| Cc1cccc2nc(-c3ccc(-c4cccc(NC(=O)Nc5ccc6c(c5)OCO6)c4)cc3)[nH]c12 | 2.61 | 4.13 | 3.3 |
| O=C(/C=C/c1ccc(F)cc1)NC1CCC(CCN2CCCN(c3ccc(C(F)(F)F)cn3)CC2)CC1 (stereo not given) | 1.97 | -0.46 | -1.02 |
| O=C(CCCCCNC(=O)c1ccc(O)c(-c2ccc(Cl)c(Cl)c2)c1)NCCN1CCCC1 | 1.19 | 0.7 | 1.56 |
| Cc1ccc(C(=O)NC2CC2)cc1-c1ccc2c(cnn2S(=O)(=O)c2ccc(F)cc2)c1 | 3.39 | 3.78 | 0.4 |
| COc1ccc(Nc2nccc(N3CCC(NC(=O)Nc4cccc(C(C)=O)c4)C3)n2)cc1 (stereo not given) | -3.73 | 0.98 | 3.49 |
| O=C(Nc1cccc(-c2cccc(-c3nc4ccccc4[nH]3)c2)c1)c1ccncc1 | 4.03 | 4.7 | 0.44 |
| O=C(Nc1nc2cc(S(=O)(=O)NCc3ccc(Cl)c(Cl)c3)ccc2n1CCCN1CCCC1)c1ccc(Cl)cc1 | 1.48 | 1.6 | 3.04 |
| COc1c(C2CCN(CCCCNC(=O)c3ccc(-c4ccc(C#N)cc4)nc3)CC2)ccc2c1CCCC2 | 1.52 | 2.03 | 0.52 |
| N#Cc1ccc(NC(=O)Nc2ccc(OC(F)(F)F)cc2)cc1 | 2.17 | 1.59 | -0.05 |
| Cc1ccc2c(c1[N+](=O)[O-])N=NCC2Oc1ccccc1 (stereo not given) | 10.8 | 9.1 | 10.6 |
| O=C(CSc1nnc(-c2ccccc2Br)[nH]1)c1c[nH]c2ccccc12 | -0.5 | -0.7 | 1.98 |
| CC(C)(C)c1ccc(CN2CCC(CNC(=O)c3cc(-c4ccccc4Cl)cs3)C2)cc1 (stereo not given) | 0.49 | 0.05 | 1.29 |
| CCn1ncc(Cl)c1CN(C)S(=O)(=O)c1ccc(Br)cc1 | -0.68 | -0.62 | -2.26 |
| Cc1cccc2nc(-c3ccc(-c4cccc(CNCc5ccccc5)c4)s3)[nH]c12 | -1.26 | -0.6 | -0.69 |
| O=S(=O)(NCCN1CCCC1)c1ccc(-c2ccc(CNCc3ccccc3)cc2)s1 | 4.55 | 3.35 | 2.5 |
| CCOC(=O)CC[C@H](NC(=O)c1ccc(NS(=O)(=O)c2ccc(-c3cnc(N)[nH]c3=O)cc2)cc1)C(=O)OCC | 4.2 | 5.08 | 4.7 |
| Cn1cc(C2CCN(CCCCNC(=O)c3ccc(-c4ccc(C(F)(F)F)cc4)c(CO)c3)CC2)c2ccccc21 | 4.11 | 3.1 | 2.35 |

| Compound | inhibition [1] [%] | inhibition [2] [%] | inhibition [3] [%] |
| --- | --- | --- | --- |
| COc1cccc(C(=O)N2CCOC(CCN3CCC(c4ccccc4)CC3)(c3ccc(Cl)c(Cl)c3)C2)c1 (stereo not given) | 0.55 | -0.77 | -0.26 |
| O=C(Nc1cccc(CN2CCN(C(=O)c3cccc(Cl)c3)CC2)c1)c1ccco1 | -4.34 | 0.58 | 3.82 |
| Cc1cc(Nc2ccc(OCc3ccccc3Cl)cc2)c2cc(Cl)ccc2n1 | 19.8 | 16.4 | 7.55 |
| CCCCCCCN(CCCCCCC)CCNc1cc(C)nc2ccccc12 | 6.37 | 5.18 | 4.49 |
| CC(=O)Nc1ccc(NC(=O)c2cc(-c3ccc(C)cc3O)n[nH]2)cc1 | -0.23 | 7.7 | 0.4 |
| COC1CCC(C(=O)Nc2ccc(-c3cccc(-c4nc5cc(C(F)(F)F)ccc5[nH]4)c3)cc2)CC1 (stereo not given) | 0.64 | -0.27 | 0.65 |
| CC(C)CNCc1ccc(-c2cccc(CN(CCN(C)C)C(=O)NCCc3ccccc3)c2)cc1 | -0.22 | 1.83 | 0.23 |
| CC1(C)CCCC(=Cc2ccc(Br)cc2)C1(O)Cn1ccnc1 (stereo not given) | 27.9 | 20.9 | 13.5 |
| CNC(=O)c1ccccc1Nc1nc(Nc2ccc(N3CCN(C)CC3)nc2)ncc1C | 12 | 11.3 | 9.03 |
| CC(C)c1ccc(NC(=O)NCCCC2CCCN(CCCCCNC(=O)/C=C/c3ccc(Cl)c(Cl)c3)C2)cc1 (stereo not given) | 1.47 | 2.49 | 5.08 |
| CN1CCCN(Cc2cccc(-c3cccc(NC(=O)c4cccc(Cl)c4)c3)c2)CC1 | 13.4 | 9.81 | 9.71 |
| OC(c1ccccc1)C1CN(CCC2CC3CCC2C3)CCC1(O)c1ccccc1 (stereo not given) | -0.77 | -3.69 | -3.24 |
| COc1c(C(=O)NC2CCN(Cc3ccccc3)C2)cnc2ccccc12 (stereo not given) | 11.8 | 9.19 | 8.95 |
| O=C(/C=C/c1ccc(Cl)c(Cl)c1)NC1CCC(CN2CCC(c3cc4ccccc4[nH]3)CC2)CC1 (stereo not given) | 0.13 | 2.67 | 1.06 |
| CC(C)(C)c1nn(-c2ccccc2)c2[nH]c(=O)c(CNCc3ccc4c(c3)OCO4)cc12 | 6.79 | 3.28 | 3.39 |
| COc1cc(-c2nnc(SCC(=O)Nc3cc(C)on3)n2C)cc(OC)c1O | 7.83 | 7.61 | 7.59 |
| COc1cc2s/c(=N\C(=O)c3cccc([N+](=O)[O-])c3)n(C)c2cc1OC | 9.71 | 10.7 | 6.9 |
| Nc1nc(Nc2cccc(O)c2)nc2ccccc12 | 6.67 | 9.29 | 1.22 |
| CCOc1ccc(OCC)c(N2CCN(CCCCNC(=O)c3ccc(NC(=O)c4ccc(Cl)cc4)cc3)CC2)c1 | 3.44 | 3.28 | 3.45 |
| CCCc1cc(Cc2cnc(N)nc2N)cc(CCC)c1OCCCCC(=O)OCC | 6.48 | 2.3 | 1.54 |
| O=C(c1ccco1)c1cn(CCOc2ccccc2)c2ccccc12 | 1.36 | 1.5 | -0.07 |
| OC1CCCN(Cc2cccc(-c3ccc(-c4nc5ccccc5[nH]4)cc3)c2)C1 (stereo not given) | 3.91 | 5.45 | -2.43 |
